According to PubChem BioAssay (NCATS):
Where “and” joins values, the source holds several entries; their conditions need not be identical. Identical values can stand only once. Records with an inconclusive call do not appear. Values without a mark were called inactive. Calls of active or inactive are those of the source. Unless noted, calls follow the shape of the dose curve; as a rule, active = well fitted inhibition curve with a large enough effect in the repeat runs; inconclusive = weak or mixed curves; inactive = flat fitted curve, though single readings scatter.

System: not listed separately
Test: A High-Content qHTS Against Drug Library for the Identification of Small Molecules that Inhibit DYT1 Early Onset Primary Dystonia-Associated Cell Pathology (AID 1645839; calls by dose curve)
Details: HEK293 Flp-In EGFP-delE TorsinA, punctate imaging, 48 h; series mostly up to 91.7 µM; % pathology change, negative = correction: at the top concentration
Method in brief: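 High-content imaging quantified EGFP-TorsinA mislocalization in HEK293-derived cells inducibly expressing DYT1 mutant torsinA, after 48 h exposure to compound given together with tetracycline induction. Cell count served as a toxicity channel alongside %pathology.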

SMILES | % pathology change, negative = correction
CC1(C)CC/C(=C/c2ccc(Cl)cc2)C1(O)Cn1cncn1 (stereo not drawn) | -18.1%
O=[N+]([O-])c1c(Cl)c(Cl)cc(Cl)c1Cl | -10.6%
CCCCOC(=O)c1ccccc1C(=O)OCc1ccccc1 | 14.7%
O=C(O)CCCOc1ccc(Cl)cc1Cl | -13.6%
COC(C)(C)CCCC(C)C/C=C/C(C)=C/C(=O)OC(C)C (stereo not drawn) | 0.191% [at 46.1 µM]
O=C(O)COc1nc(Cl)c(Cl)cc1Cl | -11%
CC(C)(C)NC[C@H](O)c1ccc(O)cc1Cl | 19.4% [at 46.1 µM]
CCOP(=O)(NC(C)C)Oc1ccc(SC)c(C)c1 (stereo not drawn) | -8.21%
OCCCBr | 20.1%
c1cc2ccc3cccc4ccc(c1)c2c34 | 16.5% [at 104 µM]
C=CCC1=C(C)C(OC(=O)C2C(C=C(C)C)C2(C)C)CC1=O (stereo not drawn) | -23.3%
CCC1(CCC(C)C)C(=O)NC(=O)NC1=O | 2.79%
CCOCCOC(C)=O | 12.8%
CC[N+]1(CCOC(=O)C(O)(c2ccccc2)c2ccccc2)CCCCC1 | 0.837% [at 46.1 µM]
CC(O)CN1CCN(CC(=O)[O-])CCN(CC(=O)[O-])CCN(CC(=O)[O-])CC1.[Gd+3] (stereo not drawn) | 3.47% [at 46.1 µM]
CCCCC(CC)COC(=O)c1ccccc1C(=O)OCC(CC)CCCC (stereo not drawn) | 10.9%
COCCOCCO | 17.1%
Cc1ccc(Cl)c(O)c1 | 0.915% [at 46.1 µM]

Target: Cytochrome P450 2D6 (Homo sapiens) (UniProt P10635)
Test: Cytochrome P450 family 2 subfamily D member 6 (CYP2D6) small molecule antagonists: luciferase biochemical (cell-free) qHTS assay (AID 1645840); also: nearly all actives have a fitted effect of over 55% in size; also: potency is read from the fitted curve at half-maximal effect; as to activity change, negative = inhibition: % is scaled to controls: 0 for no effect and ±100 for the full control effect
Details: P450-Glo CYP2D6 enzyme, luciferin luminescence, 1 h; series mostly up to 57.4 µM; activity change, negative = inhibition: at the top concentration
Method in brief: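 P450-Glo CYP2D6 system: proluciferin substrate converted by enzyme to luciferin, read by luminescence proportional to activity. Enzyme-substrate mix with compound 10 min at room temperature, then NADPH regeneration 1 h before detection reagent.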

Cytochrome P450 2D6 (Homo sapiens), sequence (P10635 whole entry, looked up): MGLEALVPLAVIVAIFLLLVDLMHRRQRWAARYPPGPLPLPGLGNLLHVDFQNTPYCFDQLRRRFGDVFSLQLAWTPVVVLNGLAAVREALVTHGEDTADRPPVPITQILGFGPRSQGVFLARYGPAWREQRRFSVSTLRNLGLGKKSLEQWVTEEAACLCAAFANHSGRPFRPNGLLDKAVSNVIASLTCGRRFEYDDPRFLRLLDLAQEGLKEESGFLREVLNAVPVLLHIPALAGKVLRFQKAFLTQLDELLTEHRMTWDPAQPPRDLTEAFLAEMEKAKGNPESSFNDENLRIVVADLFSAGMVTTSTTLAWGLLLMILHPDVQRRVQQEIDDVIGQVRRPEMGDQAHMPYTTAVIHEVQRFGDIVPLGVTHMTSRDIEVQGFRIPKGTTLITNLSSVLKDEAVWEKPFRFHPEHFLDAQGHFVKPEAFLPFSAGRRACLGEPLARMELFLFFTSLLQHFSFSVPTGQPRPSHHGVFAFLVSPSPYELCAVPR

SMILES | Potency | activity change, negative = inhibition
CC1(C)CC/C(=C/c2ccc(Cl)cc2)C1(O)Cn1cncn1 (stereo not drawn) | 9.41 µM (active) | –
O=[N+]([O-])c1c(Cl)c(Cl)cc(Cl)c1Cl | – | -19% [at 115 µM]
Cc1[nH]nc2ccc(-c3cncc(OC[C@@H](N)Cc4c[nH]c5ccccc45)c3)cc12 | 3.79 µM (active) | –
C=CC(=O)NCNC(=O)C=C | – | -1.42% [at 115 µM]
O=C(O)CCCOc1ccc(Cl)cc1Cl | – | 7.48% [at 115 µM]
CCOC(=O)Nc1ccc(NCc2ccc(F)cc2)cc1N | 19 µM (active) | –
O=S(=O)(O)C(F)(F)C(F)(F)C(F)(F)C(F)(F)C(F)(F)C(F)(F)C(F)(F)C(F)(F)F | – | -1.86% [at 115 µM]
COC(C)(C)CCCC(C)C/C=C/C(C)=C/C(=O)OC(C)C (stereo not drawn) | – | -22.1%
CCCCCCCCCC(CC)c1ccc(S(=O)(=O)O)cc1 (stereo not drawn) | 26.7 µM (active) | –
O=[N+]([O-])c1ccc([As](=O)(O)O)cc1 | – | 2.29%
CCc1c(C(=O)C(N)=O)c2c(OCC(=O)O)cccc2n1Cc1ccccc1 | – | -12.7%
O=C(O)COc1nc(Cl)c(Cl)cc1Cl | – | -6.72% [at 115 µM]
CCN1CCN(C(=O)Cc2ccc(Nc3ncc(F)c(Nc4ccc(C(=O)Nc5ccccc5Cl)cc4)n3)cc2)CC1 | – | -23.2%
CC(C)(C)NC[C@H](O)c1ccc(O)cc1Cl | – | -18.7%
CCOP(=O)(NC(C)C)Oc1ccc(SC)c(C)c1 (stereo not drawn) | 3.88 µM (active) | –
OCCCBr | – | 10.9% [at 115 µM]
O=c1[nH]c2ccc(Cl)cc2c(N[C@@H]2CN3CCC2CC3)c1-c1nc2ccccc2[nH]1 | 1.69 µM (active) and 2.39 µM (active) | –
O=C(Oc1ccc([N+](=O)[O-])cc1)N1CCN(Cc2cccc(Oc3ccccc3)c2)CC1 | 2.68 µM (active) | –

SMILES | Potency | activity change, negative = inhibition
CC(=O)N(C)c1cccc(-c2ccnc3c(C(=O)c4cccs4)cnn23)c1 | – | 8.27%
c1cc2ccc3cccc4ccc(c1)c2c34 | – | 7.69% [at 115 µM]
Cc1ccccc1-n1c(Cn2ncc3c(N)ncnc32)nc2cccc(C)c2c1=O | – | 7.84%
ClC1=C(Cl)[C@]2(Cl)[C@@H]3[C@@H]4C[C@@H]([C@H]5O[C@@H]45)[C@@H]3[C@@]1(Cl)C2(Cl)Cl | – | 14.2% [at 115 µM]
COCC1(CO)C(=O)C2CCN1CC2 (stereo not drawn) | – | 2.02%
O=C(O)CNC(=O)c1c(O)c2ccccc2n(Cc2ccccc2)c1=O | – | 11.8%
C=CCC1=C(C)C(OC(=O)C2C(C=C(C)C)C2(C)C)CC1=O (stereo not drawn) | 23.8 µM (active) | –
CCC1(CCC(C)C)C(=O)NC(=O)NC1=O | – | -0.198% [at 115 µM]
Nc1ccc(Sc2ccc(N)cc2)cc1 | 24.5 µM (active) | –
CCOCCOC(C)=O | inactive | –
CC(C)N(CCNC(=O)CN1CCCC1=O)C(C)C | – | 4.97%
CC(O)CN1CCN(CC(=O)[O-])CCN(CC(=O)[O-])CCN(CC(=O)[O-])CC1.[Gd+3] (stereo not drawn) | – | 13.4%
COc1ccc(N(C(=O)Oc2c(C)cccc2C)c2ccnc(Nc3ccc(N4CCN(C)CC4)cc3)n2)c(OC)c1 | 1.9 µM (active) | –
CCCCC(CC)COC(=O)c1ccccc1C(=O)OCC(CC)CCCC (stereo not drawn) | – | 6.05% [at 115 µM]
O=C(Nc1ccncc1)C(=O)c1cn(Cc2ccc(Cl)cc2)c2ccccc12 | – | -27.8%
COCCOCCO | – | -3.21% [at 115 µM]
Cc1ccc(Cl)c(O)c1 | – | 2.62%
